Common to all, as to assay: yeast three-hybrid, YBZ-1, SC-Leu-His + 0.5 mM 3-AT, 4 days
Details in all cases: tags: N-Gal4 AD-HA kept; label: inside an RPR1-promoter hybrid RNA with tandem MS2 sites; ssRNA

The target in one assay is PUM1 PUF domain R7-GSR (Homo sapiens, UniProt Q14671 828-1176, S1079G;N1080S;E1083R). Summed up: (§1)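 Matching RNA elements and Pumilio-1 PUF domain libraries, randomized at the three base-contacting residues of every repeat, were co-expressed from a centromeric plasmid in strain YBZ-1 (LexA–MS2 coat fusion, HIS3 reporter). The repeat regions were PCR-amplified and Illumina-sequenced from cells grown four days on SC-Leu (input) or SC-Leu-His + 0.5 mM 3-AT (selection). The interaction score is the log change in variant frequency from input to selection. It is computed in log2, with a pseudocount of 1 for absent variants.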

For a further assay, the target named is PUM1 PUF domain R5-KYG (Homo sapiens, UniProt Q14671 828-1176, C1007K;R1008Y;Q1011G). The essentials:
as §1

In a further assay the target is PUM1 PUF domain R1-CFK (Homo sapiens, UniProt Q14671 828-1176, S863C;R864F;Q867K). Summed up: as §1
The next assay has as its target T1, PUM1 PUF domain R6-FRE (Homo sapiens, UniProt Q14671 828-1176, N1043F;Y1044R;Q1047E).
T1 sequence: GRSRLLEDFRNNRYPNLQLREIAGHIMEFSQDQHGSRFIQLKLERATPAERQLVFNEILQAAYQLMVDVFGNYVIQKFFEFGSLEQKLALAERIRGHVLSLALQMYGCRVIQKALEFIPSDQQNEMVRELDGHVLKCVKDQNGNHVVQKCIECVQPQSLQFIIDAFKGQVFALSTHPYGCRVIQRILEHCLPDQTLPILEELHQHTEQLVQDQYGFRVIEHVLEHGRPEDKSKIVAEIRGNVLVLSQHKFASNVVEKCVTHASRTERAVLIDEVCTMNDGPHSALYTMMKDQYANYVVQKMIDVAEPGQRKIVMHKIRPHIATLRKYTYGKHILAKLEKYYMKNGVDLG
Summed up: as §1

The target in a further assay is PUM1 PUF domain R4-CCM (Homo sapiens, UniProt Q14671 828-1176, N971C;H972C;Q975M). The essentials: as §1
The target in another assay is PUM1 PUF domain R2-KFG (Homo sapiens, UniProt Q14671 828-1176, N899K;Y900F;Q903G). Summed up: as §1
For a further assay, the target named is PUM1 PUF domain R4-WGF (Homo sapiens, UniProt Q14671 828-1176, N971W;H972G;Q975F). The essentials:
as §1

The target of the next assay is PUM1 PUF domain R4-WAT (Homo sapiens, UniProt Q14671 828-1176, N971W;H972A;Q975T). The essentials: as §1
Another assay concerns the target PUM1 PUF domain R4-SMR (Homo sapiens, UniProt Q14671 828-1176, N971S;H972M;Q975R). Summed up:
as §1

In the next assay the target is PUM1 PUF domain R1-KRD (Homo sapiens, UniProt Q14671 828-1176, S863K;Q867D). The essentials:
as §1

PUM1 PUF domain R5-KYG, sequence (Q14671 828-1176 C1007K/R1008Y/Q1011G): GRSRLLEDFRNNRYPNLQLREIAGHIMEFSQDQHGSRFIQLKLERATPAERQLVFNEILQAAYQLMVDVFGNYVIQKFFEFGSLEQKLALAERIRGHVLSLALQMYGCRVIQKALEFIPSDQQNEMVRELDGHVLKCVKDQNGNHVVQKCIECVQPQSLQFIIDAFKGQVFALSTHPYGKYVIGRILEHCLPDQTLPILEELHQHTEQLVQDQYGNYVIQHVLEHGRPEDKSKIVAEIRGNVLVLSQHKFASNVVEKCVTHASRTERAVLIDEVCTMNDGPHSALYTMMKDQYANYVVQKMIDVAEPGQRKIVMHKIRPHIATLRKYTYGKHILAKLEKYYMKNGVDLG

As for “GGCUAGAACUAGUGGAUCCCCCGGCGCCCGGCGGCUCGAGCCCGGGUAAGUUUAAAUAGUCUGCAUGCCGCCGGGCGCCAUGCCUGCAGGUCGACUCUAGAAAACAUG”, in the assay with PUM1 PUF domain R7-GSR, the binding signal is 4.22 log2 enrichment (interaction score).

Take “GGCUAGAACUAGUGGAUCCCCCGGCGCCCGGCGGCUCGAGCCCGGGUAAGUGUCAAUAGUCUGCAUGCCGCCGGGCGCCAUGCCUGCAGGUCGACUCUAGAAAACAUG”: the binding signal with PUM1 PUF domain R5-KYG was 5.55 log2 enrichment (interaction score).

As for “GGCUAGAACUAGUGGAUCCCCCGGCGCCCGGCGGCUCGAGCCCGGGUAAGUGUGAAUAGUCUGCAUGCCGCCGGGCGCCAUGCCUGCAGGUCGACUCUAGAAAACAUG”, the binding signal with PUM1 PUF domain R5-KYG is 2.74 log2 enrichment (interaction score).

Regarding “GGCUAGAACUAGUGGAUCCCCCGGCGCCCGGCGGCUCGAGCCCGGGUAAGUGUAAAUUGUCUGCAUGCCGCCGGGCGCCAUGCCUGCAGGUCGACUCUAGAAAACAUG”, the binding signal with PUM1 PUF domain R1-CFK was 3.31 log2 enrichment (interaction score).

As for “GGCUAGAACUAGUGGAUCCCCCGGCGCCCGGCGGCUCGAGCCCGGGUAAGUGUAAAUAGUCUGCAUGCCGCCGGGCGCCAUGCCUGCAGGUCGACUCUAGAAAACAUG”, the binding signal with PUM1 PUF domain R6-FRE was 3.3 log2 enrichment (interaction score); in the assay with PUM1 PUF domain R4-CCM, 1.07 log2 enrichment (interaction score); in the assay with PUM1 PUF domain R2-KFG, 7.86 log2 enrichment (interaction score); in the assay with PUM1 PUF domain R4-WGF, 4.73 log2 enrichment (interaction score); with PUM1 PUF domain R5-KYG, 3.77 log2 enrichment (interaction score).

For “GGCUAGAACUAGUGGAUCCCCCGGCGCCCGGCGGCUCGAGCCCGGGUAAGUGUACAUAGUCUGCAUGCCGCCGGGCGCCAUGCCUGCAGGUCGACUCUAGAAAACAUG”, the binding signal is 2.53 log2 enrichment (interaction score) with PUM1 PUF domain R4-WAT and 2.97 log2 enrichment (interaction score) with PUM1 PUF domain R4-SMR.

With “GGCUAGAACUAGUGGAUCCCCCGGCGCCCGGCGGCUCGAGCCCGGGUAAGUGUAAAUCGUCUGCAUGCCGCCGGGCGCCAUGCCUGCAGGUCGACUCUAGAAAACAUG”, the binding signal with PUM1 PUF domain R1-KRD is 3.37 log2 enrichment (interaction score).

On to “GGCUAGAACUAGUGGAUCCCCCGGCGCCCGGCGGCUCGAGCCCGGGUAAGUGUAUAUAGUCUGCAUGCCGCCGGGCGCCAUGCCUGCAGGUCGACUCUAGAAAACAUG”, for which the binding signal with PUM1 PUF domain R4-CCM is 2.39 log2 enrichment (interaction score).

The record behind these values is article PMC8384837, “Expanding the binding specificity for RNA recognition by a PUF domain”.
